Targets with a hit are over-represented here; the source holds about 7,900 in all. About 0.6% of all pairs of compound and target were hits. Unmarked numbers belong to inactive results.

Compound in the assay: c1cn2cc(-c3ccc4cn[nH]c4c3)nc(Nc3ccc(N4CCOCC4)cc3)c2n1 [entospletinib]
Kind of assay: log2 fold change, soluble protein after heating vs DMSO (PISA); higher = thermal stabilisation; K562 cells, 10 uM, 30 min; active = over 0.2 and 3.5 SD of the protein, either way, in both replicates (recomputed). An outline of the steps:
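K562 cells at 2×10^6 cells/mL were treated with 10 μM compound for 30 min. Aliquots were heated for 3 min across 48°C-58°C, pooled, and extracted in PBS with 0.5% NP-40 at 4°C; soluble protein was the supernatant after 21,000xg for 90 min. Soluble protein was quantified by TMTpro 16plex LC-MS/MS with channel sums equalised, and reported as log2 fold change in thermal stability against DMSO controls, with values from duplicates.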

Sequence of UniProt P42785 (P42785 whole entry, looked up): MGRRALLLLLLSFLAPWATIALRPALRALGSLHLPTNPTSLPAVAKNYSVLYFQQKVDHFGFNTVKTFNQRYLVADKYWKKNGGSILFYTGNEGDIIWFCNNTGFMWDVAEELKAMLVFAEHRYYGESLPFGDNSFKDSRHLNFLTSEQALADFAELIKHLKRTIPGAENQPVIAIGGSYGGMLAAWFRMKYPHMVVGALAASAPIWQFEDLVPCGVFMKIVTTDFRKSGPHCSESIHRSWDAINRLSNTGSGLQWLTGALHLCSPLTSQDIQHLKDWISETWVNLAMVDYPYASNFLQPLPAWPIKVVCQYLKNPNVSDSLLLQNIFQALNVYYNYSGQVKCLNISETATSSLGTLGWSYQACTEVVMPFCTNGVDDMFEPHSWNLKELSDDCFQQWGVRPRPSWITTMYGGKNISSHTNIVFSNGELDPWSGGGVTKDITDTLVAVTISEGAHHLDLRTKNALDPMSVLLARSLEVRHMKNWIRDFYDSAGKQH
Sequence of UniProt P35998 (P35998 whole entry, looked up): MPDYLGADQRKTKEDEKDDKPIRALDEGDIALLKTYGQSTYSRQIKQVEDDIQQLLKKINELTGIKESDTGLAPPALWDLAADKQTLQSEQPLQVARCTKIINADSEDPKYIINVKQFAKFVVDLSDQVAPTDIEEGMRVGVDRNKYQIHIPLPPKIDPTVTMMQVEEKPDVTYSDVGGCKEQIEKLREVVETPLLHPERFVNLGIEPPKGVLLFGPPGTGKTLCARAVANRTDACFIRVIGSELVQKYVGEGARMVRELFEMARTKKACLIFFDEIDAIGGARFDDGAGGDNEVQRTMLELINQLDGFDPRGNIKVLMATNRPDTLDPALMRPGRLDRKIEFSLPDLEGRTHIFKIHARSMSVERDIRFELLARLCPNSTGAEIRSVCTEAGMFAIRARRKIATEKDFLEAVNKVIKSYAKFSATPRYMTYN
Sequence of UniProt O60678 (O60678 whole entry, looked up): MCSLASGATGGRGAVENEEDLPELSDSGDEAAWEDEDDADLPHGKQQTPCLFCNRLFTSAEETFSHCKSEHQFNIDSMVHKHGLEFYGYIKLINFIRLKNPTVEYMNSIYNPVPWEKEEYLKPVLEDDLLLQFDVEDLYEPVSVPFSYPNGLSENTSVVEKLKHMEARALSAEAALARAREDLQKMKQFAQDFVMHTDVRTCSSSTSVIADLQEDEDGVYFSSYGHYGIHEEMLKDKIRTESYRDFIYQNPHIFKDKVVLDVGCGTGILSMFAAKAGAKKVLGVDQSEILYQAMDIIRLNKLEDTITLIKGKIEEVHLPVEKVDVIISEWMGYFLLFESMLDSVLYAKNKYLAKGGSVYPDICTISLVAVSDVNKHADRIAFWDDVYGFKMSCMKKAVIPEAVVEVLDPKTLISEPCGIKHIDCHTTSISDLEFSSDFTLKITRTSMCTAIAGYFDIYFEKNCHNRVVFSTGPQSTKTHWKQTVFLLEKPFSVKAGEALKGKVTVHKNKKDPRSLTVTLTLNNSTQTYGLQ
Sequence of UniProt P11216 (P11216 whole entry, looked up): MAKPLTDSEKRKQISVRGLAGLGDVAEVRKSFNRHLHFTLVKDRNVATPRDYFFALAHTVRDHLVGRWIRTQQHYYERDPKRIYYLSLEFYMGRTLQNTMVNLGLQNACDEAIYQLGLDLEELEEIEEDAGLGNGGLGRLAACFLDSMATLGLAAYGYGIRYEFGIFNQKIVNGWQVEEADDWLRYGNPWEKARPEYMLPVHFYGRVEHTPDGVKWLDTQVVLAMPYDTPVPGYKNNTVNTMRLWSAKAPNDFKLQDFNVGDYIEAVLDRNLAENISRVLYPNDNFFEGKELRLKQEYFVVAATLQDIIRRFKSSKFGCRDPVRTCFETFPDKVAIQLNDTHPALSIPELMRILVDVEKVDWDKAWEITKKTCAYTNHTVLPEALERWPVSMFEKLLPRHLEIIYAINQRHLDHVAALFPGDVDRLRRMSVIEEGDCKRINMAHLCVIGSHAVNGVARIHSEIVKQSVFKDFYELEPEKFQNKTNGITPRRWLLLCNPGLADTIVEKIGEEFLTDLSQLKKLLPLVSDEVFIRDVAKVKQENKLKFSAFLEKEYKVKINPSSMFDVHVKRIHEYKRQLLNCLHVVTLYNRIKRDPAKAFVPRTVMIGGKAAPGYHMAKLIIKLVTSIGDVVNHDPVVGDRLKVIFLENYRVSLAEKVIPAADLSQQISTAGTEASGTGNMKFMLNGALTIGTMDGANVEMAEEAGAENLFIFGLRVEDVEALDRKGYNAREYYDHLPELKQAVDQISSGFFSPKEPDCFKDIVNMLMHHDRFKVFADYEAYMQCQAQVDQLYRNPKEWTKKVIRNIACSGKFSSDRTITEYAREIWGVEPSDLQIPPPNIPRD
Sequence of UniProt Q05655 (Q05655 whole entry, looked up): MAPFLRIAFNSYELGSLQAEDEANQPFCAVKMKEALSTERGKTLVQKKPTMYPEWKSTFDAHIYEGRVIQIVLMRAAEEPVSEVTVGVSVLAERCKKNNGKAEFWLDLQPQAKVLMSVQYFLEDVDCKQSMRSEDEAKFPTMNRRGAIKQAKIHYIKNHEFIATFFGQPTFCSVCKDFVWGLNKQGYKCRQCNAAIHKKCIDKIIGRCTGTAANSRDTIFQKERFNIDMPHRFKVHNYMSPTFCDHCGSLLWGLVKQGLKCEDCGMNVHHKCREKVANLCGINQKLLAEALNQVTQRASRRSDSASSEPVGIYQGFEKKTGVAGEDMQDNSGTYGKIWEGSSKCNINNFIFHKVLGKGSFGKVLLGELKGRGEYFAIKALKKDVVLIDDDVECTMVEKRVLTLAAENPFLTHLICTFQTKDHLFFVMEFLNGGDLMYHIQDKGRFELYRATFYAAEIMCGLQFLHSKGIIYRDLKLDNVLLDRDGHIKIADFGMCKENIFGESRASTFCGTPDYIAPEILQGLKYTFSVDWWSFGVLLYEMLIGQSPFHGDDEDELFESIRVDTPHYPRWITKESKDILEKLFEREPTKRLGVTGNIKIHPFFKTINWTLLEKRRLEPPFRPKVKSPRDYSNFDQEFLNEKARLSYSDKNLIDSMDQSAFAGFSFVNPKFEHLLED
Sequence of UniProt Q9NR12 (Q9NR12 whole entry, looked up): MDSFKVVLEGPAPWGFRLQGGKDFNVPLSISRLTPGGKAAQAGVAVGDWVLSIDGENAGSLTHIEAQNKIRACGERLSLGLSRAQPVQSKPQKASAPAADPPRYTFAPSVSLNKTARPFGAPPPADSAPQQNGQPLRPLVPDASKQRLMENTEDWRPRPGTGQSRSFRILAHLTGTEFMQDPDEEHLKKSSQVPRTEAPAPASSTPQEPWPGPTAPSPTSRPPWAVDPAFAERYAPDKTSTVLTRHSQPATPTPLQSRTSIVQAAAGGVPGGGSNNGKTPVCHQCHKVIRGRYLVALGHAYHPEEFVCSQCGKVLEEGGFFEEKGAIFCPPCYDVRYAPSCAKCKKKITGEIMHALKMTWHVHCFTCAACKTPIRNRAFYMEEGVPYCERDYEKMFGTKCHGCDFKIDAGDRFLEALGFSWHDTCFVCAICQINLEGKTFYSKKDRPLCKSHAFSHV
Sequence of UniProt Q99541 (Q99541 whole entry, looked up): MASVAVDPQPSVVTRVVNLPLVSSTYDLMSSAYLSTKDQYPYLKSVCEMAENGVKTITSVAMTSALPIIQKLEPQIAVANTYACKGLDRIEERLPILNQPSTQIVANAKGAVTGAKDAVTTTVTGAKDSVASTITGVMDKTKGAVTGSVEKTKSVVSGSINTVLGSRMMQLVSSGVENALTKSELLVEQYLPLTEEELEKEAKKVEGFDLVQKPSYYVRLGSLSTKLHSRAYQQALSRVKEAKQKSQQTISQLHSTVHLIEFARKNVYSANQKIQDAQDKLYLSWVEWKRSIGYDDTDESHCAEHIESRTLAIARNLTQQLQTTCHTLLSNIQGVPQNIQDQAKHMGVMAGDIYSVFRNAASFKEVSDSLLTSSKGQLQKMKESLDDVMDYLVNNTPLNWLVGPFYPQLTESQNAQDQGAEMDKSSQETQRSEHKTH
Sequence of UniProt P13861 (P13861 whole entry, looked up): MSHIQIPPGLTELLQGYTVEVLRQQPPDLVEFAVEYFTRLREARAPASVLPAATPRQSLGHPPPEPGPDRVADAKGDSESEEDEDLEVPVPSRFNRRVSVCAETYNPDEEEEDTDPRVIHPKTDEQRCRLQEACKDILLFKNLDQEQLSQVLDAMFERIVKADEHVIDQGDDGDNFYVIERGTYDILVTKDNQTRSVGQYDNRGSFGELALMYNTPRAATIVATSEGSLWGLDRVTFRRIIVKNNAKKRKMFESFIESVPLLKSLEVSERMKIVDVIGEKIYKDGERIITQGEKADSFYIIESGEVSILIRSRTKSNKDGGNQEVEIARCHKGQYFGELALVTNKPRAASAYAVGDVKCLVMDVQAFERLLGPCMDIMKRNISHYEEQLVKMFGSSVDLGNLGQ

For PRCP (UniProt P42785), the log2 fold change was -0.062.

Take PDLIM7 (UniProt Q9NR12): the log2 fold change was 0.012. To POLR1A (UniProt O95602) belongs -0.057; to PRKAG1 isoform 3 (UniProt P54619), -0.018. The result for PRKCA (UniProt P17252) reads -0.054; that for PLIN2 (UniProt Q99541), 0.043; that for PRMT3 (UniProt O60678), -0.036. The result for PCYT1B (UniProt Q9Y5K3) reads 0.057; that for PRKAR2A (UniProt P13861), 0.088. Consider PYGB (UniProt P11216), for which the log2 fold change is -0.156. Take PRKAR1B (UniProt P31321): the log2 fold change was 0.231. To PRKCD (UniProt Q05655) belongs 0.018; to PSMC2 (UniProt P35998), 0.02.

With PUF60 (UniProt Q9UHX1), the log2 fold change is -0.017.

Source of the values: the supplement of paper PMC10849652.
